Experimental findings from PubChem BioAssay (NCI) are described below.

Common to all, as to assay: NCI-60 one-dose screen, 48 h (100 = growth as untreated, 0 = no growth, -100 = all killed)
Holding throughout (settings): 10 µM unless noted

Assay [1] deals with NCI/ADR-RES ovarian.
Assay [2] concerns T-47D breast.
Assay [3] deals with BT-549 breast.
For assay [4], the system named is MDA-MB-435 melanoma.
The test system of assay [5] is SW-620 colon.
Assay [6] has as its system MCF7 breast.
In assay [7] the test system is HCT-116 colon.
In assay [8] the test system is HCC-2998 colon.
In assay [9] the test system is KM12 colon.

The structures appear in SMILES notation. The panel holds about 83,000 compounds, 20% with a hit somewhere; the sample as a whole holds those more often.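 Single-dose data. Exposure time 48 hours. Values below 10 considered active.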 Values without a mark were called inactive. Calls of active or inactive are those of the source.

For the compound `[Cl][Hg][c]1cc[c]([Hg][Cl])o1`, the growth in assay [1] was 69.3%; in assay [2], -7.76% (active); in assay [3] it was 14%; in [4], 55.1%; in assay [5], 12.3%; in assay [6], -18.6% (active). Besides, the growth is 30.7% in assay [7], 106% in assay [8] and 76% in [9].
For `O=C(CCCCCNC1=CC(=O)c2ccccc2C1=O)NCCC[Te]c1ccccc1`, the growth in assay [1] is -0.191% (active); in [2], -60.5% (active); in [3] it was -27.7% (active); in assay [4], -15.5% (active); in [5], -7.07% (active); in [6], 4.88% (active). Also, the growth in [7] is -51% (active); in [8] it was -48.7% (active); in [9], -41.6% (active).
Consider `c1ccc(CSC(c2ccccc2)c2ccccc2)cc1`, for which the growth was 106% in assay [1]; 117% in assay [2]; 116% in assay [3]; 114% in [4]; 103% in assay [5]; 124% in [6]. The growth in assay [7] was 89.8%; in assay [8], 107%; in assay [9], 106%.
On to `CC(=O)ONc1ccc([N+](=O)[O-])c(C(F)(F)F)c1`, for which the growth in assay [1] is 101%; in assay [2], 77.1%; in [3] it was 92.9%; in [4] it was 105%; in [5] it was 102%; in [6], 93.6%. The growth was 100% in [7], 108% in assay [8] and 101% in [9].
On to `O=NN1CCCc2cccc(O)c21`, for which the growth in [1] is 32.5%; in [2] it was 77.2%; in [3], 54.2%; in assay [4], 52.1%; in assay [5], 44.1%; in assay [6], 27.2%. Also, the growth in assay [7] was 21.7%; in assay [8] it was 55.7%; in assay [9], 68.4%.
`CC[C@H](C)[C@H](NC(=O)NC(C)(C)C)C(=O)N(C)[C@H](C[C@@H](OC(C)=O)c1nc(C(=O)N[C@@H](Cc2ccccc2)C[C@H](C)C(=O)OC)cs1)C(C)C`: the growth in assay [1] is 23.3%; in assay [2] it was 53.5%; in assay [3], -14.6% (active); in assay [4], -44.9% (active); in assay [5], 20.5%; in assay [6] it was 13.1%. Also, the growth in assay [7] was 1.01% (active); in assay [8] it was 20%; in assay [9] it was 13.8%.
As to `COC(=O)[C@H](Cc1c[nH]c2ccccc12)NC(=O)[C@@H](OC)[C@@H]1Cc2cc3cc(OC4CC(OC5CC(O)C(O)C(C)O5)C(O)C(C)O4)c(C)c(O)c3c(O)c2C(=O)[C@H]1OC1CC(OC2CC(OC3CC(C)(O)C(O)C(C)O3)C(O)C(C)O2)C(O)C(C)O1` (stereo partly specified), the growth was 76.7% in [1]; 8.07% (active) in assay [2]; -53.4% (active) in assay [3]; -71.9% (active) in assay [4]; 6.98% (active) in assay [5]; 5.98% (active) in assay [6]. The growth was 3.71% (active) in assay [7], -46.8% (active) in assay [8] and 0.363% (active) in [9].
For `CCCCN(CCCC)P(=O)(Oc1ccccc1)Oc1ccccc1`, the growth is 51.4% in [1]; 47.4% in assay [2]; 73.5% in assay [3]; 71.4% in [4]; 52% in assay [5]; 48.4% in assay [6]. Further, the growth in assay [7] was 29.2%; in assay [8], 83.7%; in [9], 58.6%.
As for `CC(=O)O[C@H]1C(=O)[C@@]2(C)[C@H]([C@H](OC(=O)c3ccccc3)[C@]3(O)C[C@H](OC(=O)[C@H](OC(=O)OC[C@H]4COC(C)(C)O4)[C@@H](NC(=O)c4ccccc4)c4ccccc4)C(C)=C1C3(C)C)[C@]1(OC(C)=O)CO[C@@H]1C[C@@H]2O`, the growth is 70.1% in [1]; 31.3% in [2]; 9.68% (active) in assay [3]; -73.7% (active) in [4]; 27.8% in assay [5]; 9.62% (active) in assay [6]. Also, the growth in assay [7] is 4.97% (active); in [8], 1.92% (active); in [9], 11.9%.
Take `ClCCN(CCCl)c1ccc(OCc2ccccc2)cc1`: the growth in assay [1] is 56.7%; in assay [2], 68.4%; in assay [3], 42.7%; in [4] it was 75%; in assay [5], 60.9%; in assay [6] it was 31.7%. In addition, the growth is 55.9% in [7], 89.1% in [8] and 90.5% in assay [9].
As for `C[C@@]1(CCCCCCCCCc2ccc(O)cc2)C[C@]2(C)OC(=O)C[C@@H]2OO1`, the growth in [1] is 53.4%; in [2], 83.9%; in assay [3] it was 102%; in assay [4] it was 109%; in assay [5], 103%; in [6] it was 117%. For the same compound, the growth in assay [7] was 77.5%; in assay [8] it was 105%; in assay [9], 127%.
On to `COP(=O)(OC)C(O)c1ccc(Cl)cc1` (stereo unspecified), for which the growth in assay [1] was 96.9%; in assay [2] it was 114%; in [3], 94.1%; in assay [4], 100%; in assay [5] it was 101%; in assay [6], 98.4%. Also, the growth is 94.7% in assay [7], 98.9% in assay [8] and 90% in assay [9].
Turning to `COC(=O)C12CC(NC(=O)c3csc([C@@H](C[C@H](C(C)C)N(C)C(=O)[C@@H](NC(=O)[C@H]4CCCCN4C)C4CC4)OC(C)=O)n3)(C1)C2`, the growth was 43.7% in assay [1]; 43.4% in assay [2]; -10.9% (active) in assay [3]; -40.9% (active) in assay [4]; 25.4% in assay [5]; 19.2% in assay [6]. Moreover, the figures for the growth in [7], in assay [8] and in [9] were 1.78% (active), 21.8% and 1.43% (active), respectively.
As for `COC(=O)[C@@H](C)C[C@H](Cc1ccccc1)NC(=O)c1csc([C@@H](C[C@H](C(C)C)N(C)C(=O)[C@@H](NC(=O)[C@H]2CCCCN2C)C(C(F)(F)F)C(F)(F)F)OC(C)=O)n1`, the growth in assay [1] is 23.8%; in [2], 59.7%; in assay [3] it was -21.6% (active); in assay [4] it was -46.1% (active); in assay [5] it was 23.1%; in assay [6], 12.2%. Further, the growth in assay [7] is -10.3% (active); in assay [8] it was 19.9%; in assay [9], 7.94% (active).
